Screening results: PubChem, National Center for Advancing Translational Sciences (NCATS)
IL1B secr inh = inhibitors of inflammasome signaling (IL-1 beta secretion); THP-1 LPS/ATP IL-1B secretion, AlphaLISA, 16 h; hits give low values; activity change, % at 57.5 µM; AID 743279; 360,000 tested, 4.7% active; in the data active means activity change below about -50%; inconclusive means mostly about -30% to -49%; further: on the % scale 0 is the no-effect control and ±100 the full control effect
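THP-1 cells pretreated 1 hr with compounds (up to 57.5 uM final), then stimulated with LPS (250 ng/mL final) plus ATP (1.25 mM final); secreted IL-1B measured by AlphaLISA after 16 hr, decreased signal indicating inhibition.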
DT40 TDP1 CPT = DT40-hTDP1 cell growth loss with CPT. chicken DT40 Tdp1-/-;hTDP1 cells + 20 nM CPT, ATP luminescence, 48 h. Potency, µM (doses to about 46.2 µM), inactives show top-dose activity change, negative = growth inhibition, usual class: inhibitors. 420,000 tested, 12% active; further: potency means the concentration at half of the fitted maximal effect; on the % scale 0 is the no-effect control and ±100 the full control effect; nearly all actives have a fitted effect of over 55% in size
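Chicken DT40 Tdp1-/- cells stably complemented with human TDP1 were seeded at 400 cells/well in medium containing 20 nM camptothecin, exposed to pin-transferred compounds, and grown at 37 °C for at least 48 hr. Viability was read as ATP luminescence.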
MCF10A rereplic = DNA re-replication induction in MCF 10a cells. 350,000 tested, 2.9% active. MCF 10A DNA re-replication, Hoechst nuclear intensity, 48 h. Potency, µM (titrated, usually from 46.1 µM), for the others: at the top dose activity, positive = re-replication, most hits filed as activators; further: potency means the concentration at half of the fitted maximal effect; % of control where 0% means no effect; nearly all actives have a fitted effect of over 50% in size
DT40 TDP1 no CPT = qHTS for Inhibitors of human tyrosyl-DNA phosphodiesterase 1 (TDP1): qHTS in cells in absence of CPT | DT40 Tdp1-/- hTDP1 cells, no CPT, ATP luminescence, 48 h | Potency, µM (doses to about 46.2 µM), for the others: at the top dose activity change, negative = growth inhibition, most hits filed as inhibitors | 420,000 tested, 15% active; further: potency means the concentration at half of the fitted maximal effect; on the % scale 0 is the no-effect control and ±100 the full control effect; nearly all actives have a fitted effect of over 55% in size
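Cells were dispensed at 400 per well, compounds added by pin tool, plates incubated ≥48 hr at 37 °C, then CellTiter-Glo added for 30 min at room temperature before luminescence reading. Line: DT40 Tdp1-/- complemented with hTDP1; camptothecin omitted.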
Chronic BCR inh = chronic active BCR signaling inhibition; 340,000 tested, 0.05% active; Potency, µM (top dose mostly 46.1 µM), for the others: at the highest dose activity change, negative = inhibition, usual class: inhibitors; AID 493014; ABC-DLBCL IkBa-CBG/CBR reporter, luminescence ratio, 4 h; active means well fitted inhibition curve with a large enough effect in the signal ratio, with a control signal flat, not every such curve was filed as active; inconclusive means small, poorly fitted or top-dose-only effect, or effect the other way, or a change in a side signal; the % refers to the signal ratio;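 further: potency means the concentration at half of the fitted maximal effect; plate controls were basal doxycycline-induced cells for no effect and cells given 10 µM MG132 for full effect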
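Compounds up to 46 uM were incubated four hours with TMD8 cells whose green CBG68 luciferase is fused to IkappaBalpha; red CBR luminescence normalised the signal, and concentration-effect curves were fitted to fusion, red and ratio data.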
SW480 rerep = inducers of DNA re-replication in SW480 colon cancer cells | SW480 DNA re-replication, Hoechst DNA content imaging, 48 h | Potency, µM (top dose mostly 46.1 µM), for inactives: top-dose re-replication activation, most hits filed as activators | 340,000 tested, 1.8% active; further: potency means the concentration at half of the fitted maximal effect; % of control where 0% means no effect; nearly all actives have a fitted effect of over 55% in size
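Treated cells incubate 48 hr (37 C, 5% CO2), are stained 40 min with Hoechst, and nuclear fluorescence is enumerated; a rise in nuclei with high DNA signal marks re-replication.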
Starred values were filed as active, the others as inactive; ? = inconclusive; nt = no result shown. A selection: hits, their analogues and other compounds. The true share with any hit is near 19%. Unless noted, the call rests on the fitted dose curve; in most records, active means well fitted curve in the direction sought with a large enough effect; inconclusive means small, poorly fitted or top-dose-only effect, or another doubt; inactive means no such curve, though single readings can be large; an effect the other way counts as inactive or inconclusive.

SMILES	IL1B secr inh	DT40 TDP1 CPT	MCF10A rereplic	DT40 TDP1 no CPT	Chronic BCR inh	SW480 rerep
Cn1c(=O)c2c(nc3n2CC(O)CN3c2ccc(O)cc2)n(C)c1=O (stereo unspecified)	19	7%	1%	5%	1%	0%
CC(=O)Nc1cc(-c2ccc(F)cc2)cn2c(-c3ccc(S(C)(=O)=O)cc3)cnc12	0	?	nt	16µM*	nt	nt
CC1=C(C(=O)OCCC(C)C)C(c2ccc3c(c2)OCO3)NC(=O)N1 (stereo unspecified)	-13	?	6%	?	1%	-3%
Cc1ccc(OCCN2CCC2(C)C(=O)Nc2ccc3c(c2)OCCO3)cc1 (stereo unspecified)	-110*	-98%	nt	18µM*	nt	nt
O=C(O)C1C(=O)NCC1c1ccccc1 (stereo unspecified)	-9	1%	-1%	1%	4%	?
CC(C)c1ccc(Nc2c(-c3ccccc3O)nc3cnccn23)cc1	nt	?	nt	21µM*	nt	nt
CCc1nc2c(OCc3ccc4c(c3)OCO4)cccn2c1N(C=O)Cc1ccccc1	-12	?	nt	?	nt	nt
CCOCCCn1c(=N)c(C(=O)NCC2CCCO2)cc2c(=O)n3cccc(C)c3nc21 (stereo unspecified)	nt	-7%	nt	?	nt	nt
CC(C(=O)N1CCCC1)N(C)CC(=O)Nc1cccc(F)c1 (stereo unspecified)	-3	-1%	-1%	-5%	4%	-7%
COCCn1c(C)cc(O)c(C(c2ccc(F)cc2)N2CCN(c3ccccc3)CC2)c1=O (stereo unspecified)	nt	-7%	nt	4%	nt	nt
COCCCNC(=O)C1CCN(c2cc(C)nc3c(-c4ccc(OC)c(OC)c4)c(C)nn23)CC1	nt	-18%	nt	16µM*	nt	nt
CCc1ccc(NC(=O)C2CCCN(c3nnc(C)c4c(C)n(-c5ccccc5)nc34)C2)cc1 (stereo unspecified)	nt	?	nt	9.2µM*	nt	nt
Cc1ccc(N2CCN(C(=O)c3nn(C)c4c3CSc3ccccc3-4)CC2C)cc1 (stereo unspecified)	nt	23µM*	nt	?	nt	nt
COc1ccc(-n2nc(C(=O)NCC(=O)NC(C)C)c3ccccc3c2=O)cc1	-6	5%	-4%	-9%	3%	-9%
COc1ccc(NC(=O)Cc2coc3cc(C)c(C(C)C)cc23)cc1S(=O)(=O)N1CCOCC1	11	12µM*	?	12µM*	-13%	?
COc1ccc(CCNC(=O)C/C(C)=N/NC(=O)C23CC4CC(CC(C4)C2)C3)cc1OC	-10	?	18%	7.3µM*	-1%	5%
O=C(Nc1nccs1)[C@@H]1CC=C[C@@H]2CCN(C3CCCCC3)C(=O)[C@@H]21	nt	8%	nt	3%	nt	nt
CCOC(=O)c1ccc(CN(Cc2ccccc2C)S(=O)(=O)c2ccc(C(C)(C)C)cc2)cc1	nt	?	nt	18µM*	10%	nt
Cc1ccc(S(=O)(=O)NC(CC(C)C)C(=O)NCCCn2nc(C)cc2C)cc1 (stereo unspecified)	-14	2%	15%	3%	5%	-13%
FC(F)Sc1ccc(NC(=S)NC(c2ccccc2)c2ccccc2)cc1	-68*	4.6µM*	3.7µM*	10µM*	?	?
COc1ccc(Br)cc1CNC(=O)CCC(=O)N1CCSc2ccccc21	-8	?	-4%	21µM*	11%	4%
C=C(C)CSc1nc2sc3c(c2c(=O)n1-c1ccccc1)CC(C(C)C)OC3 (stereo unspecified)	nt	-21%	nt	2%	nt	nt
CCOC(=O)C1CCCN(C(=O)CC(C)c2ccccc2)C1 (stereo unspecified)	6	-13%	2%	-1%	-1%	0%
CC(C)(C)OC(=O)N1CCC[C@H]1C(=O)Nc1ccc(S(=O)(=O)C(F)F)cc1	23	13µM*	-7%	?	0%	-2%
